# Test results published in PubChem BioAssay AID1117361 (Southern Research Institute, 2015).
# The whole screen tested about 3,600 compounds, of which about 900 (25%) were called active. No rule for the calls is given here. The list is a sample of the results. Entries with a potency or affinity are not part of this list.
# Biological target: Protein Tat (Human immunodeficiency virus type 1 group M subtype B (isolate HXB2)) (UniProt P04608)
# Test: HIV-1 Tat–TAR interaction blockers – biochemical, fluorescence polarization, FAM-labeled TAR RNA, counter-screen for Vif-APOBEC3G degradation inhibitor project, dose response (AID 1117361)
# Conditions: Tat-TAR RNA binding; series mostly up to 100 µM; inhibition: at the top concentration
SMILES,inhibition,outcome
CCn1c(-c2csc(-c3ccc(Cl)cc3)n2)n[nH]c1=S,0.68% (inactive),–
COc1ccc(N2CCC(CNS(=O)(=O)c3cccc(C(F)(F)F)c3)C2)cc1 (stereo not drawn),–,inactive
COc1ccc(NC(=O)CN2CCN(c3ccc(F)cc3)CC2)cc1Cl,–,inactive
COc1ccc(-c2nc(C#N)c(NCc3ccccc3Cl)o2)cc1OC,–,inactive
O=C(c1cccc(C(F)(F)F)c1)C1CCCN(C(=O)CCCN2CCCC2=O)C1 (stereo not drawn),0.82% (inactive),–
CCc1nnc(NC(=O)c2ccc(-c3ccccc3Cl)o2)s1,3.38% (inactive),–
CCOC(=O)C1CC(CN2C(=O)c3ccccc3C2=O)OC1=O (stereo not drawn),–,inactive
CCOC(=O)c1c(C)nn(Cc2cccc(Cl)c2)c1N,1% (inactive),–
Nc1ncnc2c1cnn2C1CCCCC1,6.6% (inactive),–
S=c1[nH]nc(COc2ccc(Cl)cc2)n1Cc1ccccc1,14.8% (inactive),–
COc1ccccc1N1CCN(CCc2n[nH]c(=S)n2-c2ccccc2)CC1,2.03% (inactive),–
O=C1N(Cc2cccnc2)C[C@@H]2C[C@@H](c3ccc4nsnc4c3)N3CCC[C@@]123,5.77% (inactive),–
COc1cccc(C(=O)N2CCN(Cc3nc(CC4CC4)no3)CC2)c1,1.65% (inactive),–
COc1ccc(N=CC2=C(O)CCCC2=O)cc1,3.38% (inactive),–
O=C1CCCC(O)=C1C=Nc1ccc(O)cc1,21.1% (inactive),–
CC1CN(C(=O)COC(=O)Cc2ccc(Cl)cc2)CC(C)O1 (stereo not drawn),–,inactive
CCCCn1c(C)nc2c(=O)n(C)c(=O)[nH]c21,4.05% (inactive),–
CCN(CC)CCN1C(=O)C(=O)/C(=C(/O)c2ccc(C)cc2)C1c1ccncc1 (stereo not drawn),–,inactive
CC(OC(=O)/C=C/c1ccco1)C(=O)NC1CCCCC1 (stereo not drawn),–,inactive
CCCc1nc2ccccc2c(C(=O)OCC(=O)N2CCc3ccccc32)c1CC,4.09% (inactive),–
CN(C1CCCCC1)S(=O)(=O)c1cccc(C(=O)OCC(=O)NC2CCCc3ccccc32)c1 (stereo not drawn),–,inactive
Cc1nc2ccc(NC(=O)c3cc(S(=O)(=O)N4CCOCC4)ccc3C)cc2s1,–,inactive

SMILES,inhibition,outcome
COc1ccc(OCCOC(=O)c2cccc(-n3cnnn3)c2)cc1,8.78% (inactive),–
COc1ccc(C(C)(C)C)cc1NC(=O)C1C2C=CC(C2)C1C(=O)O (stereo not drawn),–,inactive
CC1CCc2nc(NC(=O)c3ccco3)sc2C1 (stereo not drawn),0.68% (inactive),–
c1coc(-c2nc3nc4ccccc4n3nc2-c2ccco2)c1,3.67% (inactive),–
Cc1cc(-c2ccco2)n(-c2ccccc2)n1,19.1% (inactive),–
O=C(Nc1nc(-c2ccco2)c(-c2ccco2)s1)c1ccc(F)cc1F,26.4% (inactive),–
Cc1nc2nc(-c3ccco3)nn2c(C)c1Cl,5.68% (inactive),–
O=C1CN(C(=O)COC(=O)c2oc3ccccc3c2COc2ccccc2)c2ccccc2N1,2.7% (inactive),–
Cc1cc(C(=O)Nc2c(C)cccc2C)n(-c2ccccc2)n1,–,inactive
Cc1ccc(NC(=O)CSc2nnc([C@H](C)NC(=O)OC(C)(C)C)o2)c(C)c1,–,inactive
Cn1c2ccccc2c2c(C(=O)O)cn(C3CCCC3)c(=O)c21,10.1% (inactive),–
CCC(=O)N1CCc2cc(S(=O)(=O)NCCC(=O)NC3CCCc4ccccc43)ccc21 (stereo not drawn),12.2% (inactive),–
COc1ccc(N(C(=O)c2ccco2)S(=O)(=O)c2cc(Cl)c(Cl)cc2Cl)cc1,2.7% (inactive),–
O=C(O)CCC(=O)NNC(=O)CCC(=O)NCc1ccccc1,–,inactive
CC(c1ccccc1)N(C)CC(=O)NC(=O)NCCC1=CCCCC1 (stereo not drawn),–,inactive
O=C(NCc1cccs1)c1ccc2c(c1)ncn2C1CCCC1,2.05% (inactive),–
Cc1cccc2c1N(CCCOc1ccc(C(C)(C)C)cc1)C(=O)C2=O,–,inactive
O=C(CSc1nc2cc(Cl)ccc2s1)N1CCN(C(=O)c2ccco2)CC1,8.78% (inactive),–
CCOC(=O)c1cc2sc(C)cc2n1CC(=O)N1CCN(C(=O)c2ccco2)CC1,7.43% (inactive),–
COc1ccccc1CN(C)C(=O)CN1CCN(C(=O)c2cccs2)CC1,3.3% (inactive),–
Cc1nn(-c2ccccc2)c(C)c1/C=N/NC(=O)c1cc(-c2ccccc2)n[nH]1,4.09% (inactive),–
COc1ccccc1NS(=O)(=O)c1cccc2cccnc12,4.05% (inactive),–

SMILES,inhibition,outcome
Cn1c(=O)cc(NCc2ccccc2)[nH]c1=O,4.05% (inactive),–
O=C(NCC1CCCO1)C1CCCN(Cc2cnn(-c3ccccc3)c2-n2cccc2)C1 (stereo not drawn),5.41% (inactive),–
Cc1ccc2[nH]c(=O)c(CN(Cc3ccco3)C(=O)c3ccncc3)cc2c1,–,inactive
COc1ccc2nc3oc(C(=O)N4CCCCC4)cc3cc2c1,1.36% (inactive),–
Cc1ccc(NC(=O)COc2ccccc2C(=O)Nc2ccccc2)cc1Cl,7.5% (inactive),–
COc1cc(NC(=O)Cc2ccccc2)cc(OC)c1,4.77% (inactive),–
O=C(CCCCCCC(=O)NCc1ccccc1)NCc1ccccc1,8.35% (inactive),–
CC(C)Cn1c2c(c(O)c(C(=O)Nc3nccs3)c1=O)CCCC2,–,inactive
COc1ccc(-c2[nH]c3ccccc3c2SCCN)cc1,–,inactive
Cc1nnc(N2CCc3ccccc3C2)[nH]c1=O,8.87% (inactive),–
COc1cccc(CC(=O)Nc2nccs2)c1,0.68% (inactive),–
CCS(=O)(=O)N1CCC(C(=O)NCc2cccc(OC)c2)CC1,–,inactive
O=C(Cn1cnc2ccccc2c1=O)c1cccs1,4.09% (inactive),–
CN(C)c1nc(N)nc(CSc2ncc(Cl)cc2Cl)n1,–,inactive
Cc1ccccc1CCNC(=O)c1ccc(Cl)c(S(=O)(=O)N2CC(C)OC(C)C2)c1 (stereo not drawn),–,inactive
COc1ccccc1-n1cnc2cc(NCc3cccs3)ccc21,2.7% (inactive),–
COc1ccc(S(=O)(=O)N2CCCCCC2)cc1C(=O)OCC(=O)NC(N)=O,1.35% (inactive),–
Cn1c(NC(=O)c2cccs2)cc(=O)n(C)c1=O,–,inactive
CSc1nc2ccc3nc(NC(=O)c4cccs4)sc3c2s1,15.5% (inactive),–
CCCCCCn1c(SCC(=O)c2c(N)n(C)c(=O)n(C)c2=O)nc2ccccc21,4.05% (inactive),–
COc1cccc(C(=O)CSc2nc3ccccc3n2CC(=O)N2CCOCC2)c1,–,inactive
CN(CC(=O)NCCc1ccccc1)S(=O)(=O)c1cccs1,6.76% (inactive),–

SMILES,inhibition,outcome
O=C1CCCC2=C1C(c1ccco1)Nc1ccc3ccccc3c12 (stereo not drawn),1.67% (inactive),–
COc1ccc(Br)cc1C1CC(=O)N2CN(Cc3ccccc3)CSC2=C1C#N (stereo not drawn),16.2% (inactive),–
COc1ccc(C2CC(=O)N3CN(c4ccc(C)c(Cl)c4)CSC3=C2C#N)cc1 (stereo not drawn),22.3% (inactive),–
CCOC(=O)CCN(Cc1sccc1C)S(=O)(=O)c1ccc(F)cc1,10.8% (inactive),–
Cc1ccnc(NC(=O)c2ccc(Cl)c(S(=O)(=O)N3CCCC3)c2)c1,–,inactive
COc1ccc(NC(=O)Cn2c(=O)sc3ccccc32)cc1,–,inactive
COc1ccc(Cc2nnc(NC(=O)CSc3ccccc3)s2)cc1,–,inactive
C[C@@H]1CCCCO[C@H](CN(C)C(=O)c2ccccc2)[C@@H](C)CN([C@H](C)CO)C(=O)c2cc(NC(=O)NC3CCCCC3)ccc2O1,3.01% (inactive),–
CCOc1ccc(-n2c(=O)c3c(C)c(C)sc3n(CC(=O)NCc3ccco3)c2=O)cc1,8.87% (inactive),–
Cc1cccc(NC(=O)Cn2c(=O)n(Cc3ccco3)c(=N)c3c4c(sc32)COC(C)(C)C4)c1,–,inactive
CCOC(=O)c1cc([N+](=O)[O-])cc([N+](=O)[O-])c1Sc1ncnc2nc[nH]c12,–,inactive
CCCCn1c(N)c(N(CCC(C)C)C(=O)C2=NN(c3cc(C)ccc3C)C(=O)CC2)c(=O)[nH]c1=O,2.34% (inactive),–
CC(=O)N(C1=C(Cl)C(=O)c2ccccc2C1=O)c1ccc(C(=O)O)cc1,–,inactive
CCC(C(=O)OCC(=O)Nc1ccc(SC(F)F)cc1)c1ccccc1 (stereo not drawn),15.7% (inactive),–
Cc1ccc(C(c2nnnn2CC2CCCO2)N2CCN(C)CC2)cc1 (stereo not drawn),–,inactive
CC(C)CC(c1nnnn1C1CCCCC1)N1CCN(c2ncccn2)CC1 (stereo not drawn),2.05% (inactive),–
CCC(=O)Nc1cc(C(=O)OCC(=O)c2ccccc2Cl)ccc1C,2.03% (inactive),–
O=C(NCc1ccc(Cl)cc1)c1ccccc1Oc1ccccc1,3.38% (inactive),–
COC(Cc1nnc(SC)n1-c1ccc(Cl)cc1)OC,–,inactive
CCOC(=O)CSc1nc2c(sc(=S)n2-c2ccccc2OC)c(=O)n1Cc1ccco1,21.8% (inactive),–
O=C(O)c1ccc(-n2c(-c3cc(-c4ccco4)[nH]n3)n[nH]c2=S)cc1,8.78% (inactive),–
CCCn1c(Sc2nc3c(c(=O)[nH]c(=O)n3C)n2CCC)nc2c1c(=O)[nH]c(=O)n2C,–,inactive

SMILES,inhibition,outcome
CCC(C)n1cnc2c(c1=O)c1nc3ccccc3nc1n2-c1ccc2c(c1)OCCO2 (stereo not drawn),4.05% (inactive),–
CCCn1nnnc1-c1cccc(Cl)c1,2.03% (inactive),–
COc1ccc(C(=O)CSc2nnc3n2CCCN3C(=O)Nc2ccccc2)cc1,–,inactive
CN(C)c1nc(N)nc(CSc2nc3c(c(=O)n(C)c(=O)n3C)n2Cc2ccccc2F)n1,23.1% (inactive),–
CC(=O)Nc1ccc(OCC(O)CNC2CCCC2)cc1 (stereo not drawn),–,inactive
CC(=O)c1ccc(N2C(=NC(=O)C3CCCO3)SC3CS(=O)(=O)CC32)cc1 (stereo not drawn),3.01% (inactive),–
O=C(c1cc2ccccc2oc1=O)N1CCN(c2ccc(N3CCOCC3)nn2)CC1,–,inactive
COc1ccccc1C1NC(c2ccccc2OC)C(C)C(=O)C1C (stereo not drawn),8.11% (inactive),–
O=C(c1cccnc1NCc1ccc(F)cc1)N1CCOCC1,4.05% (inactive),–
CCOc1ccc(C2NC(=O)C(C#N)=C(S)N2c2ccc(OC)cc2)cc1OC (stereo not drawn),2.73% (inactive),–
CC1(CCc2ccc3c(c2)OCO3)NC(=O)c2ccccc2N1 (stereo not drawn),–,inactive
O=C(COc1ccccc1C(=O)O)Nc1ccc(SC(F)F)cc1,–,inactive
CCOC(=O)c1c(NC(=O)c2cccs2)sc(C)c1C,10.7% [at 50 µM] (inactive),–
CCCc1cc(=O)[nH]c(SCC(=O)Nc2cc3c(cc2C(C)=O)OCO3)n1,2.05% (inactive),–
Cc1cc(NC(=O)CCC(=O)N(CCC(C)C)C(C(=O)NC2CCCC2)c2cccnc2)no1 (stereo not drawn),–,inactive
COc1ccc2c3c(c(=O)oc2c1OCC(=O)C(C)(C)C)CCCC3,–,inactive
Cc1cc(C)c2nc(N3CCCN(C(=O)c4cnccn4)CC3)c(C#N)cc2c1,26.6% (inactive),–
NS(=O)(=O)c1cccc(NS(=O)(=O)c2ccc(/C=C/C(=O)OCC(=O)c3ccccc3)cc2)c1,–,inactive
Cc1ccc(-n2nnnc2SCc2ccccn2)cc1C,4.73% (inactive),–
Cc1cc(SCC2=NNC(=O)C2)c(Cl)cc1Cl,2.47% (inactive),–
